Values without a mark were called inactive. How the calls were made is not given here.
Potency means the concentration at half of the fitted maximal effect.

This test has as its system HIV-1 nucleocapsid protein NCp7 (binding to TG oligonucleotide). Kind of test: HIV Nucleocapsid (AID 346).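 Further: potency is for inhibitors that block NC binding and lower polarization.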 The conditions noted are these: HIV-1 NC / fluorescein-TGTGTGTG probe, fluorescence polarization. Put shortly: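 NCp7 100 nM + fluorescein TG4xF 10 nM; Hepes pH 7.5/250mM NaCl/1uM ZnCl2/0.004% PEG 20000; 1 hr RT; FP, 45 s exposure; oligo-only wells as negative control.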
For the compound `COC(=O)N1CCC2(CC1)CN(C(c1ccccc1)c1ccccc1)C2`, the Potency was more than 20 µM.

In the case of `Cc1nc2cnc(N3CCNCC3)nc2n(Cc2ccc(F)cc2)c1=O`, the Potency was more than 4 µM.

For `COc1ccccc1CNc1ccnc(-c2ccccc2CN(C)C)n1`, the Potency is more than 20 µM.

For `CN(Cc1ccco1)c1ncncc1-c1ccoc1`, the Potency is more than 20 µM.

Take `FC(F)(F)c1ccccc1-c1nccc(N2CCNCC2)n1`: the Potency is more than 20 µM.

For the compound `COc1ccc2[nH]cc(CCNc3nc(-c4ccccc4OC)nc4ccccc34)c2c1`, the Potency was more than 20 µM.

For `Cc1ccccc1-c1ccc2ncnc(-n3ccnc3)c2c1`, the Potency was more than 20 µM.

With `Cc1noc(C)c1-c1cc(NCCN2CCOCC2)ncn1`, the Potency was more than 20 µM.

`CC(C)CN1CCCC2(CCN(C(=O)c3cc(C(F)(F)F)cc(C(F)(F)F)c3)CC2)C1`: the Potency was more than 20 µM.

Consider `CN(C)Cc1ccccc1-c1nccc(NCc2cccs2)n1`, for which the Potency was more than 20 µM.

In the case of `Cc1nc2cncnc2n(Cc2ccc(F)cc2)c1=O`, the Potency was more than 20 µM.

For `Fc1ccc(Nc2ccnc(-c3ccoc3)n2)cc1`, the Potency is more than 20 µM.

Consider `FC(F)(F)c1ccccc1-c1ccc2ncnc(NC3CC3)c2c1`, for which the Potency is more than 20 µM.

With `Cc1noc(C)c1C(=O)N1CCC[C@@]2(CCN(Cc3nccs3)C2)C1`, the Potency was more than 20 µM.

Regarding `CN1CCC2(CC1)CCN(C(=O)c1cccc(F)c1)CC2`, the Potency is more than 20 µM.

For `COCC(=O)N1CCC2(CC1)CN(c1ccccc1)C2`, the Potency was more than 20 µM.

Regarding `O=C(c1cccc(F)c1)N1CCC2(CC1)CCN(c1ncccn1)CC2`, the Potency was more than 20 µM.

For the compound `O=c1cnc2cncnc2n1Cc1ccc(F)cc1`, the Potency was more than 20 µM.

With `CS(=O)(=O)Nc1cccc(-c2nc(-n3ccnc3)c3ccccc3n2)c1`, the Potency was more than 20 µM.

Regarding `Cn1cccc1C(=O)N1CCC2(CCCN(C(=O)Nc3ccccc3)C2)CC1`, the Potency was more than 20 µM.

Regarding `COc1cccc(Cn2c(=O)c(-c3ccccc3)nc3cnc(N4CCN(C)CC4)nc32)c1`, the Potency was more than 20 µM.

On to `Cn1c(=O)c(-c2ccc(F)cc2)nc2cnc(Nc3ccccc3)nc21`, for which the Potency was more than 20 µM.

For `COc1ncc2nc(-c3ccc(F)cc3)c(=O)n(-c3ccccc3)c2n1`, the Potency was more than 20 µM.

`COc1ccc(C(=O)N2CCC3(CCN(C)CC3)CC2)cc1`: the Potency was more than 20 µM.

Regarding `COc1ccc(NC(=O)N2CC3(CCN(C(=O)c4cc(C(F)(F)F)cc(C(F)(F)F)c4)CC3)C2)cc1`, the Potency is more than 20 µM.

With `Cn1c(=O)c(-c2ccccc2)nc2cnc(Oc3ccccc3)nc21`, the Potency is more than 20 µM.

For the compound `COC(=O)N1CCC2(CC1)CN(C(=O)Nc1ccc(OC)cc1)C2`, the Potency is more than 20 µM.

As to `COCC(=O)N1CCC2(CCCN(c3ccccn3)C2)CC1`, the Potency is more than 20 µM.

In the case of `O=c1c(CCc2ccccc2)nc2cnc(N3CCNCC3)nc2n1C1CC1`, the Potency was more than 20 µM.

Consider `COc1ccc(-c2nc3cnc(N4CCNCC4)nc3n(C)c2=O)cc1`, for which the Potency is more than 20 µM.

As to `CN(C)c1ncc2nc(-c3ccccc3)c(=O)n(Cc3ccc(F)cc3)c2n1`, the Potency was more than 20 µM.

Turning to `N#Cc1cccc(NC(=O)N2CC3(CCN(C(=O)c4cnccn4)CC3)C2)c1`, the Potency is more than 20 µM.

Regarding `COc1ccc(NC(=O)N2CCCC3(CCN(S(C)(=O)=O)CC3)C2)cc1`, the Potency is more than 20 µM.

With `Cc1noc(C)c1-c1cc(NC2CC2)ncn1`, the Potency was more than 20 µM.

Turning to `CN(C)C(=O)c1ccc(-c2nc(NCc3cccs3)c3ccccc3n2)cc1`, the Potency is more than 20 µM.

With `N#CCCn1c(=O)c(-c2ccccc2)nc2cnc(Oc3ccccc3)nc21`, the Potency was more than 20 µM.

In the case of `CN(C)C(=O)c1ccc(-c2nccc(Nc3ccc(F)cc3)n2)cc1`, the Potency is more than 20 µM.

On to `CN(C)c1ccc(-c2ccc3ncnc(NC4CC4)c3c2)cc1`, for which the Potency was more than 20 µM.

`O=C(c1csnn1)N1CCC[C@@]2(CCN(C(c3ccccc3)c3ccccc3)C2)C1`: the Potency was more than 20 µM.

(Values after PubChem BioAssay (NCATS).)
